High-throughput results as filed in PubChem BioAssay.
Rows were chosen to be rich in hits. Some 4.6% of all compounds tested hit in one or more screens of this group.
NR3A LBD binder – binders of NR3A ligand-binding domain, primary screen, biophysical, differential scanning fluorimetry, uHTS. NR3A LBD differential scanning fluorimetry, Tm shift; 0% = protein alone, 100% = glycine-bound protein. AID 1259313, 2017. Tm shift relative to glycine control, % at 25 µM. 340,000 compounds, 2.5% hits. Glutamate receptor ionotropic, NMDA 3A (GRIN3A) ligand-binding domain;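 active means melting temperature shift of at least 10% of the positive control shift, at one fixed dose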
FAS TE block – FAS thioesterase domain inhibitors, primary screen, biochemical, fluorescence intensity, uHTS. Fatty acid synthase (Homo sapiens), P49327. recombinant FAS-TE, OMFH fluorogenic substrate, fluorescence endpoint. inhibition, % at 15 µM. 360,000 compounds, 0.67% hits;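 active means compounds whose normalised, plate-corrected inhibition of enzyme fluorescence in the single-dose primary screen is 50% or more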;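 further: 0% = DMSO with enzyme and 100% = substrate without enzyme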
KLK7 zymogen act – proKLK7 zymogen activators, primary screen, biochemical, fluorescence intensity | AID 652039, 2013 | 370,000 compounds, 0.9% hits | activation, % at 7 µM | purified proKLK7, EDANS-DABCYL substrate fluorescence; 100% is mature enzyme control, 0% vehicle;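 active means activation above the mean of all tested compounds plus 3 SD, computed per campaign excluding outliers beyond control limits, cut at about 13% in these data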
ADAM10 inh – human ADAM10 inhibitors, primary screen, biochemical, QFRET, HTS | AID 720582, 2013 | recombinant ADAM10, EDANS/DABCYL FRET peptide cleavage, 3 h | inhibition, % at 7 µM | Disintegrin and metalloproteinase domain-containing protein 10 (Homo sapiens), O14672 | 370,000 compounds, 0.62% hits;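 active means inhibition above a per-campaign cutoff equal to the mean of compounds falling between control-based bounds plus 3 SD, cut at about 20% in these data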;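 further: 0% = DMSO wells while the 100% control is not disclosed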
ADAM17 inh – ADAM17 inhibitors, primary screen, biochemical, QFRET. 370,000 compounds, 0.83% hits. AID 720648, 2013. inhibition, % at 6.95 µM. Disintegrin and metalloproteinase domain-containing protein 17 (Homo sapiens), P78536. recombinant ADAM17, EDANS/DABCYL FRET peptide cleavage;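 active means inhibition above the mean of compounds lying between control limits plus 3 SD, set per campaign, cut at about 8.5% in these data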;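 further: 0% = DMSO-only wells as the low control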
Target sequence (P78536 215-824 limits assumed): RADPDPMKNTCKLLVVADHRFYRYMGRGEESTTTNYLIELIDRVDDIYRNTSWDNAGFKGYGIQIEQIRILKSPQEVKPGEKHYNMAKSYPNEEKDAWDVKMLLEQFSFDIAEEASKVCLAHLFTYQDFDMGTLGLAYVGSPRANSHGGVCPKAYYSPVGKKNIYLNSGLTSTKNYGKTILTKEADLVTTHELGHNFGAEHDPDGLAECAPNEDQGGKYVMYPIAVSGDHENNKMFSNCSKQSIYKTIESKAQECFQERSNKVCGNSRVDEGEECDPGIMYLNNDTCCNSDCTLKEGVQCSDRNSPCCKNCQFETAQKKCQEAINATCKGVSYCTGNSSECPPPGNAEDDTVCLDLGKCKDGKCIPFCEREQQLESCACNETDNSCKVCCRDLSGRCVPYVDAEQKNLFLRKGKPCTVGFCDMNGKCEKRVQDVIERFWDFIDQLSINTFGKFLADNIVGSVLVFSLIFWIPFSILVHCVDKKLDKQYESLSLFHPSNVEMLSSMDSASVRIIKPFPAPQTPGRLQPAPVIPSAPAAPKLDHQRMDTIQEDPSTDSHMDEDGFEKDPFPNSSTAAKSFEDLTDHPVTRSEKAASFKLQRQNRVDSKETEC
Numbers without * were called inactive; i = inactive; / = no result shown.

SMILES	NR3A LBD binder	FAS TE block	KLK7 zymogen act	ADAM10 inh	ADAM17 inh
Cc1ccc(-n2nc3ccc(NC(=O)c4cccc([N+](=O)[O-])c4C)cc3n2)cc1	17*	5	1	-33	-8
CC(C)C[C@@]12C(=O)N(c3cccc(Cl)c3)C(=O)N1[C@H](c1ccc(Br)cc1)[C@@H]1C(=O)N(C(C)(C)C)C(=O)[C@@H]12	2	50	1	2	2
Cc1ccc(C)c(COC(=O)c2cc([N+](=O)[O-])ccc2N2CCOCC2)c1	-4	41	0	8	5
O=C(COc1ccc(-c2ccccc2)cc1)N1CCN(C(=O)c2cccnc2)CC1	12*	-1	0	11	0
CC(COc1ccc(CC#N)cc1)CN1CCC(C(O)(c2ccccc2)c2ccccc2)CC1 (centres undefined)	/	/	0	12	8
O=C(NCCc1c[nH]c2ccccc12)c1ccc(-n2cnnn2)cc1	13*	4	0	3	-1
S=C(SCc1c(Cl)cccc1Cl)N1CCSCC1	/	/	-1	-8	-2
COc1cc(NS(=O)(=O)c2ccc(F)cc2)c(C(=O)O)cc1OC	12*	-1	0	1	-4
CC(C)CCC(O)(CCC(C)C)C(=O)NN1CCCCC1	-3	-2	0	-5	5
Cc1ccc(S(=O)(=O)N2CCN(Cc3ccccc3C(F)(F)F)CC2)cc1	20*	2	0	1	2
C=CCN1C(=O)[C@@H](CC(=O)NCc2ccc(OC)c(OC)c2)[C@]2(C(=O)OC)CCCCC=C12	/	/	0	-10	-2
CN(C)C=NC(=O)c1ccc([N+](=O)[O-])c(CS(=O)(=O)c2ccc(Cl)cc2)c1	13*	23	0	-5	-3
CCOC(=O)c1ccc(NC(=O)c2nc[nH]c2C(=O)NCCNC(=O)c2[nH]cnc2C(=O)Nc2ccc(C(=O)OCC)cc2)cc1	15*	-10	0	5	8
O=C(/C=C/c1ccccc1)NC(=S)Nc1ccccc1	-11	8	0	4	4
COc1ccc(NC(=O)Nc2ccc(OCc3ccccc3)cc2)cn1	29*	-2	0	-5	1
Nc1[nH]c(C(=O)c2ccc(Br)cc2)c(-c2ccc(Br)cc2)c1C(=O)NCc1cccc2ccccc12	/	/	0	-2	-3
C[C@H](O)[C@@H]1C(=O)N2CCc3c([nH]c4ccccc34)[C@@H]2C[C@@H]1N(C)C(=O)OCc1ccccc1	/	/	12	-307	-77
COc1ccc(NC(=O)NCCC2=CCCCC2)cc1	31*	23	0	-3	2
COc1ccccc1CNC(=O)C1CC2Cn3c(nc4cc5ccccc5cc43)C2N1C (centres undefined)	1	-3	0	-13	-5
NS(=O)(=O)c1cccc(NC(=O)COC(=O)c2cc(-c3ccc(Cl)cc3)nc3ccccc23)c1	34*	28	-9	-36	-5
COC(=O)c1ccc(Oc2nc(Nc3ccccc3)nc(N(C)C)n2)cc1	2	20	0	6	-3
CCOC(=O)Cc1nc(N2CCN(Cc3cccc4c3OCO4)CC2)c2c(C)c(C(=O)OCC)sc2n1	/	/	-3	-8	0
COc1ccc(N2C(=O)c3n[nH]c(C(C)C)c3C2c2ccc(F)cc2)cc1 (centres undefined)	/	/	1	-3	0
COC(=O)C1=C(C)N(Cc2ccc(C(F)(F)F)cc2)C(=NCc2ccccc2C(F)(F)F)NC1c1ccc(F)cc1 (centres undefined)	/	/	-1	2	0
COC(=O)c1ccc(NC(=S)NCCc2cccc(C)c2)cc1	24*	12	0	13	0
SMILES	NR3A LBD binder	FAS TE block	KLK7 zymogen act	ADAM10 inh	ADAM17 inh
COc1ccc(Cn2cc(COC(=O)N3CCCC3)nn2)cc1	/	/	0	1	-1
COc1ccc(OC)c(NC(=O)Nc2ccc3[nH]ccc3c2)c1	11*	-5	-1	4	-3
CN(C)c1ccc(NC(=O)c2sc(SCC(=O)Nc3ccc(Br)cc3)nc2N)cc1	16*	-12	0	-3	-2
COc1ccc(/C=N/OC(=O)Nc2ccc(Cl)cc2)c(OC)c1	10*	11	1	2	2
Cn1c(NCC(O)c2ccccc2)nc2c1c(=O)n(Cc1ccc(Cl)c(Cl)c1)c(=O)n2C (centres undefined)	12*	29	0	3	0
O=C(CSc1ccccc1)Nc1ccc(C(=O)Nc2ccc(O)cc2)cc1	25*	-1	2	-5	-3
Fc1cccc(NC(=S)NCCc2ccccc2)c1	28*	2	0	5	-1
Cc1ccc(OCCCC(=O)Nc2ccc(S(=O)(=O)N3CCOCC3)cc2)cc1	28*	8	1	1	3
CCOC(=O)c1sc(Nc2nc3ccc(OC)cc3s2)cc1C	16*	41	-14	-400	-189
COc1cccc(N2CCN(CC(=O)NCc3ccc(F)cc3)CC2)c1	/	/	0	2	0
CN1CCN(c2ncnc3c2[nH]c2ccc(F)cc23)CC1	5	-4	20*	-329	-103
COc1ccc2cc(C(=O)N/N=C/c3cc(OC)c(OC)c(OC)c3)[nH]c2c1	19*	4	0	-53	-26
Cc1cc(Oc2ccc(N)cn2)ccc1Cl	14*	-11	0	-2	-4
Cc1cc(C)nc(NC(=O)CSc2nc3ccccc3s2)n1	-1	-6	-1	-3	-3
C[C@@H](N)P(=O)(O)C[C@H](Cc1ccccc1)C(=O)O	/	/	0	3	0
COc1ccc(C2CC(=O)C(c3ccc4ccccc4c3)=CN2Cc2ccccc2)cc1 (centres undefined)	/	/	-15	-26	-1
O=C(O)C1CC=CCC1C(=O)Nc1cccc(Cl)c1 (centres undefined)	11*	-1	0	9	-1
COc1ccc(NC(=O)Nc2nnc(-c3ccncc3)s2)cc1	11*	-1	0	-2	-3
CC(C)C[C@H]1COc2c(Cl)cccc2S(=O)(=O)N1	/	/	1	-18	0
CCOc1ccc(-c2nc(CSCC(=O)NC3CCC3)c(C)o2)cc1	/	/	/	-9	-4
CCCCCC(=O)NC1CCCCN(C)C1=O (centres undefined)	/	/	-1	2	0
COc1ccccc1CNC(=O)c1ccccc1OCc1ccc(F)cc1	23*	32	0	4	3
CC(C)CC(C(=O)Oc1ccc2c3c(c(=O)oc2c1)CCC3)N1C(=O)c2ccccc2C1=O (centres undefined)	1	27	-1	i	-175
S=C(NCc1ccncc1)Nc1ccc(Cl)c(Cl)c1	-5	23	0	5	0
CC[C@@]12C(=O)N(c3cccc(Cl)c3)C(=O)N1[C@H](c1ccc(Br)cc1)[C@@H]1C(=O)N(C(C)(C)C)C(=O)[C@@H]12	-5	56*	1	13	5
C[C@@H]1CN([C@@H](C)CO)C(=O)Cc2cc(NC(=O)Nc3ccc(F)cc3)ccc2O[C@@H]1CN(C)Cc1ccc(Cl)c(Cl)c1	18*	21	0	34*	13*
CCOc1ccc(-n2c(SCC(=O)Nc3cccc4ccccc34)nnc2-c2ccncc2)cc1	/	/	0	-11	-1
